Screening data: PubChem BioAssay, National Center for Advancing Translational Sciences (NCATS)
Sampled rows, rich in hits. Any-hit rate of the full collection: about 12%.
Sfp PPTase inh: qHTS Assay for Inhibitors of Bacillus subtilis Sfp phosphopantetheinyl transferase (PPTase); 4'-phosphopantetheinyl transferase ffp (Bacillus subtilis), Q9F4F7; Biochemical Sfp PPTase activity, qHTS; Potency, µM, for the others: largest response in the series, negative = inhibition, actives largely listed as inhibitors; 310,000 compounds, 3.5% hits;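 note: the enzyme is Sfp with the accession as filed and its product quenches rhodamine fluorescence; 0% = enzyme reaction without inhibitor and -100% = no enzyme wells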
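Sfp 15 nM + cpd, 15 min RT; start w/ rhodamine-CoA 5 uM, BHQ-2-YbbR 12.5 uM (final); 50 mM Hepes pH 7.6, 10 mM MgCl2, 0.01% NP-40, 0.01% BSA; read 525/598 nm at 0 and 30 min.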
G9a block: qHTS Assay for Inhibitors of Histone Lysine Methyltransferase G9a | Histone-lysine N-methyltransferase EHMT2 (Homo sapiens), Q96KQ7 | G9a H3K9 monomethylation, AlphaScreen, 2 h | Potency, µM (highest dose often 102 µM), inactives show top-dose activity, negative = inhibition, most hits filed as inhibitors | 350,000 compounds, 8.8% hits; note: % is set by controls: 0 for no effect and ±100 for the full control effect; nearly all actives have a fitted effect of over 75% in size
Target sequence (Q96KQ7 913-1193 limits assumed): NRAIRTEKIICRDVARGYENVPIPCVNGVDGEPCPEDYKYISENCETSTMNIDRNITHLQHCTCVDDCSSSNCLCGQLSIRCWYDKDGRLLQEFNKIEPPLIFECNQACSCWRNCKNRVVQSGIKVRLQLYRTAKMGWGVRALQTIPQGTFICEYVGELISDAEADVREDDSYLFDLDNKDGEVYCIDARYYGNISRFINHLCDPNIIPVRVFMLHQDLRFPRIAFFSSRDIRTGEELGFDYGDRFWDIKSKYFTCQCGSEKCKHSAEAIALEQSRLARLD
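Chemiluminescent proximity detection of H3K9 monomethylation, read after 10 min bead incubation in the dark. Reaction: 20 nM G9a, 500 nM biotin-H3K9 peptide, 20 uM SAM cofactor, 2 h, room temperature, following 15 min enzyme-compound preincubation.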
BAZ2B block: qHTS Assay for Inhibitors of BAZ2B | AlphaScreen BAZ2B-H3K14Ac peptide displacement | Potency, µM (highest dose often 114 µM), for inactives: top-dose activity change, negative = inhibition, usual class: inhibitors | 360,000 compounds, 4.4% hits; note: % is set by controls: 0 for no effect and ±100 for the full control effect; nearly all actives have a fitted effect of over 60% in size
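Protein-peptide AlphaScreen: BAZ2B 50 nM, b-H3K14Ac 50 nM, 1x PBS pH 7.4 + 0.01% Tween-20. Preincubation 30 min RT; cpd 30 min RT (top 110 uM); beads 20 min RT, light-protected.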
JMJD2A Tudor: qHTS Assay for Inhibitors of JMJD2A-Tudor Domain | Potency, µM (doses to about 114 µM), for the others: at the top dose activity change, negative = inhibition, actives largely listed as inhibitors | AID 504339, 2011 | AlphaScreen JMJD2A-Tudor / H3K4me3 peptide binding | Lysine-specific demethylase 4A (Homo sapiens), O75164 | 390,000 compounds, 4.4% hits; note: % is set by controls: 0 for no effect and ±100 for the full control effect; nearly all actives have a fitted effect of over 50% in size
PLK1 PBD block: qHTS for Inhibitors of PLK1-PDB (polo-like kinase 1 - polo-box domain): Primary Screen | Potency, µM, for inactives: max response, negative = inhibition, actives largely listed as inhibitors | 360,000 compounds, 2.8% hits | Serine/threonine-protein kinase PLK1 (Homo sapiens), P53350 | AID 720504, 2013 | Plk1 PBD binding of FITC phosphopeptide, fluorescence polarization; note: series mostly up to about 57 µM; % is set by controls: 0 for no effect and ±100 for the full control effect; nearly all actives have a fitted effect of over 65% in size
HP1b chromo inh: HTS for Inhibitors of HP1-beta Chromodomain Interactions with Methylated Histone Tails; Chromobox protein homolog 1 (Homo sapiens), P83916; AlphaScreen HP1-beta / biotin-H3K9me3 peptide binding; Potency, µM (titrated, usually from 114 µM), for inactives: top-dose activity change, negative = inhibition, most hits filed as inhibitors; 390,000 compounds, 0.56% hits; AID 540317, 2011; note: nearly all actives have a fitted effect of over 70% in size
Target sequence (P83916 whole entry, looked up): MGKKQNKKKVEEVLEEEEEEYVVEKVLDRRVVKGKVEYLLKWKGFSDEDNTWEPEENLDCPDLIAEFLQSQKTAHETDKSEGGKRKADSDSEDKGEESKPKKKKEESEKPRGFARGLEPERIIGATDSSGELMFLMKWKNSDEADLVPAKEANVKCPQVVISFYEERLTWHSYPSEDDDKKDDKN
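AlphaScreen: HP1-beta (50 nM) preformed 30 min with biotin-H3(1-18)K9me3 peptide (50 nM) in PBS pH 7.4, 0.01% Tween-20. Compound added for 30 min at RT, then streptavidin donor/nickel chelate acceptor beads (10 ug/mL) for 30 min.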
TbPYK inh: qHTS of Trypanosoma Brucei Inhibitors: Confirmatory Assay for Cherry-picked Compounds; shares compounds with PLK1 PBD block; recombinant TbPYK, Kinase-Glo ATP luminescence; Potency, µM (highest dose often 76.9 µM), without a hit: at the highest dose activity change, negative = inhibition, actives largely listed as inhibitors; 890 compounds, 67% hits; note: % is set by controls: 0 for no effect and ±100 for the full control effect; nearly all actives have a fitted effect of over 70% in size
TbPYK ADP-Glo: qHTS of Trypanosoma Brucei Inhibitors: Orthogonal Assay for Cherry-picked Compounds; shares compounds with PLK1 PBD block; recombinant TbPYK, ADP-Glo luminescence, 60 min; Potency, µM (doses to about 76.9 µM), for the others: top-dose activity change, negative = inhibition, hits mostly inhibitors; 890 compounds, 62% hits; note: % is set by controls: 0 for no effect and ±100 for the full control effect; nearly all actives have a fitted effect of over 75% in size
The depositor's hits bear a star; ? = inconclusive; . = no result given; ! = a repeat was not active; [ ] = another dose, or the depositor's remark. Calls come from the whole dose curve; as a rule, active = well fitted curve in the direction sought with a large enough effect; inconclusive = small, poorly fitted or top-dose-only effect, or another doubt; inactive = no such curve, though single readings can be large; an effect the other way counts as inactive or inconclusive. Potency is the fitted concentration of half-maximal effect.

SMILES	Sfp PPTase inh	G9a block	BAZ2B block	JMJD2A Tudor	PLK1 PBD block	HP1b chromo inh	TbPYK inh	TbPYK ADP-Glo
Cc1cc(C)n2nc(SC(C)C(=O)N3CCC4(CC3)OCCO4)nc2n1 (stereo not given)	7%	1%[59 µM]	-1%	-22%	-1%	20%	6%	-2%
COC(=O)C1(C)C=C2C(=C(C)C(=O)C2C)CN1 (stereo not given)	7%	.	.	.	.	.	.	.
CCOP(=O)(OCC)C1(O)C(=O)Nc2ccccc21 (stereo not given)	11%	9%[59 µM]	-5%	-19%	-12%	17%	.	.
Oc1cc2c(cc1CN1CCN(c3ccc(F)cc3)CC1)OCO2	8%	8.9µM*	?	?	-24%	-10%	.	.
COc1ccc(CN2C(=O)NC(=O)/C(=C/c3ccc(OC)c(OC)c3OC)C2=O)cc1	40µM*	.	-16%	9%	8.4µM*	16%	28µM*	?
OC(CNCCc1c[nH]c2ccccc12)C(F)(F)F (stereo not given)	3%	.	0%	-12%	-17%	6%	.	.
CN1C2CC(OC(=O)C(CO)c3ccccc3)CC1C(O)C2 (stereo not given)	-7%	-38%[2.33 µM]	.	.	.	.	.	.
C[C@]12CC[C@H]3[C@@H](CCC4C[C@H](O)CC[C@@]43C)[C@@H]1CC[C@@H]2O (stereo not given in full)	.	10%[12.7 µM]	.	.	.	.	.	.
CN(C)C(=O)Nc1ccc(-n2nc(C(C)(C)C)oc2=O)c(Cl)c1	7%	.	.	.	.	.	.	.
O=NN1CCCC1c1cccnc1 (stereo not given)	26%	17%[59 µM]	.	.	.	.	.	.
NS(=O)(=O)c1ccc(-c2ccc(C=C3C(=O)NC(=O)NC3=O)o2)cc1	14µM*	10µM*	-34%	?	2.7µM*	12%	1.8µM*	6.3µM*
COc1ccc(OC)c(N2C(=O)NC(=O)/C(=C\c3ccc([N+](=O)[O-])s3)C2=O)c1	22µM*	8.9µM*	28µM*	28µM*	2.7µM*	25µM*	2.8µM*	?
COc1ccc(C(=O)Nc2nnc(S(=O)(=O)N(CC(C)C)c3ccc(C)cc3)s2)cc1OC	.	0%[59 µM]	86%	55%	.	103%	.	.
CCCN(CC#CCOc1ccc(OC)cc1)CCC	-25%	8.9µM*	56µM*	6.3µM*	-8%	-47%	.	.
Cc1cccc(-n2c(O)c(/C=C3/C(c4ccccc4)=Nc4ccccc43)c(=O)[nH]c2=O)c1	-16%	?	40µM*	?	13µM*	-10%	.	.
CNS(=O)(=O)c1ccc(-c2ccc(C=C3C(=O)NC(=O)NC3=O)o2)cc1	35µM*	8.9µM*	?	-25%	2.1µM*	72%	2.8µM*	10µM*
CCN(CC)C(=O)c1ccc2c(c1)C1C=CCC1C(C(=O)O)N2 (stereo not given)	11µM*	1.6µM*	25µM*	11µM*	7.5µM*	28µM*	4µM*	?
CCCN[C@@H]1CCc2c(OC)cccc2[C@@H]1C	-5%	-1%[59 µM]	.	.	.	.	.	.
C=C1CCN([C@@H](Cc2ccccc2)C(=O)Nc2ccc(OC)cc2)S(=O)(=O)c2ccccc21	.	.	.	-35%	?	16%	.	.
CC1CC(O)[C@]2(O)[C@]13CC(=O)OC[C@@]2(C)[C@@](C)(O)C(=O)C3 (stereo not given in full)	4%	.	.	.	.	.	.	.
CCCc1nnc(NC(=O)CCC(=O)N2CCN(CCOC(c3ccccc3)c3ccccc3)CC2)s1	7%	-21%	-37%	-29%	-3%	1%	.	.
O=C(Nc1ccc(OC(F)(F)F)cc1)Oc1ccccc1N1CCCCC1	6%	.	-1%	-1%	-17%	46%	.	.
O=c1[nH]c(O)c(/C=C2\C=NN=C2c2ccccc2)c(=O)[nH]1	50µM*	50µM*	8%	-14%	3.5µM*	20%	11µM*	32µM*
CC(O)C(C)OC(=O)[C@@H]1C[C@@H]2c3cccc4c3c(cn4C(C)C)C[C@H]2N(C)C1 (stereo not given in full)	?	45µM*!	.	.	.	.	.	.
